The values that follow come from PubChem BioAssay.

Experiment [1] in a line: rapamycin-like changes in RPL19A-GFP expression – cell-based, S. cerevisiae, multiplex flow cytometry, primary screen (AID 1862; in the data active = percent of DMSO control GFP below about 86%;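 note: lower values mimic rapamycin by blocking the RPL19A rise seen in DMSO cells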). Particulars: S. cerevisiae RPL19A-GFP strain, flow cytometry fluorescence, 3 h; at 10 µM; stronger effect = lower value. (In general: A flow cytometer gives signals particle by particle.)
Experiment [2] in a line: TOR pathway GLN3 branch reporter MEP2-GFP changes – S. cerevisiae, multiplex flow cytometry, primary screen (AID 1867;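 active = GFP response, as percent of the DMSO control, above the screen-wide mean plus 3 SD, about 139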;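 note: median GFP channel fluorescence of barcode-gated MEP2-GFP cells measured by flow cytometry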). Particulars: S. cerevisiae MEP2-GFP strain, 3 h, at 10 µM, stronger effect = higher value, 100% means same as DMSO wells.
Experiment [3] in a line: TOR pathway RTG branch CIT2 reporter changes – S. cerevisiae, GFP fusion, multiplex flow cytometry, primary screen (AID 1870;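 active = percent response above a set limit, the screen-wide mean plus 3 SD, cut at about 130% in these data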;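 note: barcoded CIT2-GFP strain pooled with four other GFP strains with rapamycin as positive control; median GFP fluorescence per well over plate mean of DMSO wells so 100% = DMSO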). The settings on record: S. cerevisiae CIT2-GFP expression, 3 h, at 10 µM, stronger effect = higher value.
Experiment [4] in a line: TOR pathway LAP4-GFP level changes – S. cerevisiae, multiplex flow cytometry, primary screen (AID 1873;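 active = GFP signal, as percent of the solvent control, above the screen mean plus 3 SD, about 149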). The settings on record: S. cerevisiae LAP4-GFP expression, 3 h, at 10 µM, stronger effect = higher value.
Experiment [5] in a line: yeast AGP1-GFP level changes, GLN3 branch – cell-based, multiplex flow cytometry, S. cerevisiae, primary screen (AID 1887;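 active = GFP signal above the screen-wide mean plus 3 SD, that is over about 124.5% of the solvent control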;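 note: AGP1-GFP fusion strain of S. cerevisiae within a five-strain barcoded multiplex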). The settings on record: 3 h, at 10 µM, stronger effect = higher value.
Experiment [6] is described as follows: hit retest on RPL19A-GFP reporter strain – cell-based, S. cerevisiae, flow cytometry, cherry picks, mother/daughter gates, confirmation (AID 2270;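 active = GFP response below 50% of the DMSO control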). The settings on record: 3 h, at 10 µM, stronger effect = lower value, 100 = same GFP as DMSO wells.
Experiment [7] in a line: yeast TOR pathway reporter LAP4-GFP change – cell-based, cherry picks, flow cytometry, mother/daughter gates, confirmation (AID 2271;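 active = GFP response above 150% of the DMSO control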;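 note: ratio of sample to DMSO plate mean so 100% equals DMSO level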). Particulars: S. cerevisiae LAP4-GFP strain, 3 h, at 10 µM, stronger effect = higher value, 100 means same as DMSO control.
A short description of experiment [8]: TOR pathway reporter MEP2-GFP, retest of hits – S. cerevisiae, flow cytometry GFP, cherry picks, confirmation (AID 2272).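 Note: ratio of well signal to plate DMSO mean so 100% equals DMSO level.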 The settings on record: S. cerevisiae MEP2-GFP strain, 3 h, at 10 µM, stronger effect = higher value.
Experiment [9] can be described thus: TOR pathway CIT2 reporter hit retest – S. cerevisiae, GFP fusion, cherry picks, mother/daughter gates, confirmation (AID 2274;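 active = GFP response above 150% of the DMSO level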). The settings on record: S. cerevisiae CIT2-GFP strain, flow cytometry, 3 h, at 10 µM, stronger effect = higher value.
Experiment [10] is described as follows: reduced mouse 2C T cell binding to pMHC/ICAM-1 vesicles – MLPCN validation set, flow cytometry, LFA-1/ICAM-1 modulator project, pilot screen (AID 2523;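 active = response below a set limit, under 55% cells CD8-positive and vesicle-bound, and CD8 cells' 90th-percentile brightness under 279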;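 for vesicle binding response: mean PE anti-B7-1 fluorescence of CD8+ cells relative to row control; 100% = QL9-loaded vesicles with DMSO vehicle in the same plate row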). The settings on record: 2C mouse CD8+ T cells, at 7 µM, stronger effect = lower value; double positive events: measured here: CD8+/vesicle+ event percentage.
The mark [11] stands for this setting: measured here: daughter cell gate.
Setting [12] is: measured here: mother cell gate.
Where [13] appears, read: measured here: daughter cell gate response.
Where [14] appears, read: measured here: mother cell gate response.

Results filed as inconclusive are left out. Activity calls are given as the source filed them.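 Rule for the calls, unless noted: active = GFP response above 150% of the DMSO control; inconclusive = Fewer than 70 cells counted for a yeast strain; inactive = the rest.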

For `CC(NCCc1ccc(O)cc1)C(O)c1ccc(O)cc1` (stereo not given), the percent of DMSO control GFP in [1] was 92.4% (inactive). Further, the GFP response vs DMSO in experiment [2] is 144% (active); in [4], 80.9% (inactive); in [6] it was 93% (inactive); in [6] (setting [11]) it was 91.6%; in [6] (setting [12]) it was 94.1%; in [8] it was 100% (inactive). The percent response of DMSO control in experiment [3] is 91.3% (inactive). The GFP response, % of DMSO in [5] is 93.1% (inactive); in [9], 101% (inactive); in experiment [9] (setting [11]) it was 101%; in experiment [9] (setting [12]) it was 103%. The values for the GFP response relative to DMSO in [7], in [7] (setting [13]) and in experiment [7] (setting [14]) were 97.9% (inactive), 96% and 98.3%, respectively. In experiment [10], this compound came in with a double positive events of 59%. Moreover, the vesicle binding response in experiment [10] was 174% (inactive).

Consider `CC(=O)[C@H]1CC[C@H]2[C@@H]3CCC4=CC(=O)CC[C@]4(C)[C@H]3CC[C@]12C`, for which the percent of DMSO control GFP in experiment [1] is 100% (inactive). In addition, the GFP response vs DMSO in experiment [2] is 108% (inactive); in experiment [4] it was 94.8% (inactive); in experiment [6], 99.9% (inactive); in experiment [6] (setting [11]), 99.3%; in experiment [6] (setting [12]), 100%; in experiment [8] it was 99.5% (inactive). The percent response of DMSO control in experiment [3] is 98.6% (inactive). Besides, the GFP response, % of DMSO in [5] was 104% (inactive); in experiment [9], 97.8% (inactive); in experiment [9] (setting [11]) it was 96.4%; in experiment [9] (setting [12]) it was 98%. Further, the values for the GFP response relative to DMSO in [7], in [7] (setting [13]) and in experiment [7] (setting [14]) were 100% (inactive), 97.9% and 101%, respectively. Also, in experiment [10], the double positive events came to 64%. Moreover, the vesicle binding response in experiment [10] was 119% (inactive).

For the compound `O=C1ON=C(c2ccc(Cl)cc2)/C1=C/c1ccc(O)cc1`, in experiment [1], the percent of DMSO control GFP is 108% (inactive). Further, the GFP response vs DMSO in experiment [2] is 95.2% (inactive); in experiment [4] it was 98.2% (inactive); in experiment [6] it was 101% (inactive); in experiment [6] (setting [11]), 105%; in [6] (setting [12]), 96.8%; in experiment [8], 100% (inactive). For the same compound, in experiment [3], the percent response of DMSO control was 112% (inactive). In addition, the GFP response, % of DMSO in [5] is 87.4% (inactive); in experiment [9], 111% (inactive); in experiment [9] (setting [11]), 114%; in [9] (setting [12]), 104%. In addition, the GFP response relative to DMSO in [7] was 90.2% (inactive); in experiment [7] (setting [13]) it was 95.6%; in [7] (setting [14]), 89%. Besides, the double positive events in [10] turned out to be 60.6%. Further, in experiment [10], the vesicle binding response is 94.3% (inactive).

Regarding `Cc1ccc2[nH]c3c(c2c1)CCNC3=O`, the percent of DMSO control GFP in [1] was 99.1% (inactive). For the same compound, the GFP response vs DMSO is 95.9% (inactive) in experiment [2]; 91.3% (inactive) in [4]; 101% (inactive) in [6]; 100% in experiment [6] (setting [11]); 103% in experiment [6] (setting [12]); 100% (inactive) in experiment [8]. For the same compound, the percent response of DMSO control in experiment [3] was 104% (inactive). The GFP response, % of DMSO in experiment [5] is 98.7% (inactive); in experiment [9], 111% (inactive); in experiment [9] (setting [11]), 106%; in experiment [9] (setting [12]) it was 114%. Besides, the GFP response relative to DMSO is 91.4% (inactive) in experiment [7], 92.5% in [7] (setting [13]) and 94.2% in [7] (setting [14]). In [10], this compound registered a double positive events of 57.6%. For the same compound, in experiment [10], the vesicle binding response is 187% (inactive).

As for `c1ccc2c(c1)CCOC2CNCCCN1CCCCC1` (stereo not given), the percent of DMSO control GFP in experiment [1] was 92% (inactive). For the same compound, the GFP response vs DMSO in experiment [2] was 142% (active); in [4], 98% (inactive); in experiment [6], 101% (inactive); in experiment [6] (setting [11]), 101%; in experiment [6] (setting [12]), 102%; in [8], 100% (inactive). Further, the percent response of DMSO control in experiment [3] is 126% (active). The GFP response, % of DMSO in experiment [5] is 113% (inactive); in experiment [9] it was 108% (inactive); in experiment [9] (setting [11]) it was 105%; in [9] (setting [12]), 113%. Further, the GFP response relative to DMSO was 92.6% (inactive) in experiment [7], 97.2% in experiment [7] (setting [13]) and 94.2% in [7] (setting [14]). The compound further yielded a double positive events in experiment [10] of 52.2%. Moreover, the vesicle binding response in experiment [10] was 279% (inactive).
